Laboratory results from PubChem BioAssay (NCATS).
Results filed as inconclusive are left out. A number with no mark means an inactive call. Active and inactive are the calls of the source. Calls follow the shape of the dose curve; as a rule, active = well fitted curve in the direction sought with a large enough effect in the signal ratio, with a control signal flat (not every such curve was filed as active); inconclusive = small, poorly fitted or top-dose-only effect, or a change in a side signal; inactive = no such curve, though single readings can be large or run the other way; the % refers to the signal ratio.

experiment: qHTS Assay for Identification of Small Molecule Inducers of Hypoxia Response (AID 2120); details: hypoxia response reporter cells, beta-lactamase ratio readout; series mostly up to 104 µM; activation: at the top concentration; also: 0% is about no effect
Text: NIH Chemical Genomics Center [NCGC]
NIH Molecular Libraries Screening Centers Network [MLSCN]
National Institutes of Environmental Health Sciences [NIEHS]
National Toxicology Program [NTP]
Hypoxia-inducible factor-1 (HIF-1) is the major hypoxia-regulated transcription factor that controls cellular responses to low oxygen concentration. HIF-1 is composed of two subunits: hypoxia responsive HIF-1a and constitutively expressed HIF-1b, which is also known as aryl hydrocarbon receptor nuclear translocator. During hypoxic conditions, HIF-1a heterodimerizes with HIF-1b and translocates into the nucleus where the HIF-1 complex binds to the hypoxia-response element (HRE) and activates expression of target genes such as VEGF (vascular endothelial growth factor). The HIF-1 pathway is essential to normal growth and development, and is involved in the pathophysiology of cancer, inflammation, and ischemia.
Using a beta-lactamase reporter-gene under control of the hypoxia response element, a cell-based assay [CellSensor(TM) HRE-bla ME-180 developed by Invitrogen Corp.] was used to measure hypoxia-induced signaling. Library compounds were measured for their ability to induce the reporter gene activity. Compounds were screened in a titration series in 1536-well format. The inducers were identified based on the AC50 values derived from the screening data.
NCGC Assay Protocol Summary
2500 cells/5uL in Opti-MEM medium containing 0.5% dialyzed FBS, 0.1 mM NEAA, 1 mM sodium pyruvate and 10 mM HEPES was dispensed into 1536-well plates and cells were cultured at 37 degrees Celsius for 4-5 hours and then 23 nL of compounds or DMSO were delivered to each well using a pin tool. The plates were incubated at 37 degrees Celsius for 17 hours. 1 uL of CCF4-dye mixture was added to each well. After incubated at room temperature for 2.5 hours the plates were measured on an EnVision plate reader at Excitation 405nm, Emission1=460nm and Emission 2=530nm. The %Activity was determined from the ratio of 460nm/530nm.

| SMILES | activation [%] | outcome |
| --- | --- | --- |
| CN(C)c1ccc(N=NS(=O)(=O)O)cc1 | 1.29 | – |
| O=C1CN(/N=C/c2ccc([N+](=O)[O-])o2)C(=O)N1 | 8.72 | – |
| Nc1ccc(O)c([N+](=O)[O-])c1 | 0.244 | – |
| O=C(O)c1cc(O)c(O)c(O)c1 | -0.316 | – |
| c1ccc2sc(SSc3nc4ccccc4s3)nc2c1 | 1.16 | – |
| NCCO | -0.483 | – |
| S=c1[nH]c2ccccc2s1 | 2.49 | – |
| Nc1ccc(O)c(C(=O)O)c1 | -0.146 | – |
| O=C(O)/C=C\C(=O)O | 0.302 | – |
| Nc1nc2ccc([N+](=O)[O-])cc2s1 | 2 | – |
| CCCCCCCCCCCCCCCCCC(=O)O | -0.403 | – |
| CCCOC(=O)c1ccc(O)cc1 | – | inactive |
| COc1cc(/C=C/C(=O)CC(=O)/C=C/c2ccc(O)c(OC)c2)ccc1O | 28.7 | – |
| O=c1cc(-c2ccccc2)oc2ccccc12 | 1.57 | – |
| C#C[C@]1(O)CC[C@H]2[C@@H]3CCc4cc(O)ccc4[C@H]3CC[C@@]21C | 0.906 | – |
